Screening data as filed in PubChem BioAssay.
Sampled rows, rich in hits. Any-hit rate of the full collection: about 3.5%.
TEAD-YAP block = TEAD-YAP interaction inhibition; HEK-TIYL cells, TEAD-Gal4/YAP UAS-luciferase luminescence; inhibition, % at 9.12 µM; 640,000 tested, 1.4% active; AID 1259422; in the data active means inhibition above about 32%;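 further: 0% = median of test compound wells and 100% = reference inhibitor wells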
FBW7 act = activators of human E3 ligase FBW7. AlphaScreen FBW7–phospho-cyclin E peptide binding, activator screen. Q969H0. normalized activity (activation), % at 26.1 µM. 650,000 tested, 0.13% active; in the data active means normalized activity above about 1.9%;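 further: purified mutant Fbw7 with reduced substrate affinity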
Target sequence (Q969H0 whole entry, looked up): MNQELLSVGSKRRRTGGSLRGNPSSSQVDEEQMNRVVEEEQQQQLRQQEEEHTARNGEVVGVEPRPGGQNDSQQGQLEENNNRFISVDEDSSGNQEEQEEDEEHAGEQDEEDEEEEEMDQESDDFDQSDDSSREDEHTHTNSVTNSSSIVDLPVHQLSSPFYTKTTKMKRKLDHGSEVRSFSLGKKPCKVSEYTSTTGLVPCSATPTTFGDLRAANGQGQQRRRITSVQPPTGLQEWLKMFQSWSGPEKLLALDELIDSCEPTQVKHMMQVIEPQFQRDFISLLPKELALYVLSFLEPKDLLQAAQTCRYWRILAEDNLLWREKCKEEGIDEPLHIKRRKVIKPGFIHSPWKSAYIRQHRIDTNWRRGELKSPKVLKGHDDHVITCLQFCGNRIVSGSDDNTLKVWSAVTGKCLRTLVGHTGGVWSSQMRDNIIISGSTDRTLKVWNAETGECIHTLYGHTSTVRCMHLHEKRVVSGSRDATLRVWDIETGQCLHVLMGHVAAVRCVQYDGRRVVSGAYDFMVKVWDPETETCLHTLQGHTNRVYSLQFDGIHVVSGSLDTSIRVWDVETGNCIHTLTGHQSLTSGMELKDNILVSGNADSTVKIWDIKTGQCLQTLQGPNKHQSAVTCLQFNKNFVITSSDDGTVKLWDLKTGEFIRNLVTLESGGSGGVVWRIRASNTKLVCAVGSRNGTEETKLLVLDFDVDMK
MITF primary = inhibitors of human MITF | 650,000 tested, 0.91% active | AlphaScreen MITF homodimerization, bead proximity signal | O75030 | AID 1259374 | inhibition, % at 2.6 µM; in the data active means inhibition above about 50%;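 further: 0% = vehicle wells with protein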
GPR151 ag = human GPR151 activation | activation, % at 11.2 µM | PathHunter beta-arrestin GPR151 cells, luminescence | Q8TDV0 | AID 1508602 | 650,000 tested, 1% active; in the data active means activation above about 4.9%;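 further: 0% = median of compound wells and 100% = cells with positive control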
Numbers without * were called inactive.

SMILES	TEAD-YAP block	FBW7 act	MITF primary	GPR151 ag
CC(=O)N(C)C1=C(N2CCCC2)C(=O)c2ccccc2C1=O	94.0*	-0.2	-9.0	-4.4
CC1CCc2c(sc(NC(=O)c3ccc([N+](=O)[O-])cc3Cl)c2C#N)C1 (stereo not given)	9.1	0.0	2.6	0.5
O=C(NC(=S)Nc1nc2ccccc2s1)c1ccccc1Cl	69.6*	-0.1	-0.4	-9.6
O=C(Nc1c2c(nn1-c1cccc(Cl)c1)CSC2)c1ccccc1[N+](=O)[O-]	-9.6	-0.1	2.4	1.2
O=c1c(O[C@@H]2OC([C@H](O)CO)[C@H](O)[C@H]2O)c(-c2ccc(O)c(O)c2)oc2cc(O)cc(O)c12 (stereo not given in full)	-7.0	0.3	84.3*	0.8
CC12C=CC(C)(O1)C1C(=O)N(c3ccc(C(=O)O)cc3)C(=O)C12 (stereo not given)	0.0	0.1	34.5	0.3
COc1cc2cc(C#N)c(SCC(=O)Nc3cc(C)on3)nc2cc1OC	-9.8	2.4*	31.1	-1.4
COc1cc(C=O)ccc1OCc1cccc(C(=O)O)c1	71.0*	0.4	-3.9	4.9
Cc1cc2ncn(S(=O)(=O)c3ccc(S(N)(=O)=O)cc3)c2cc1C	-1.8	0.1	19.4	-1.0
CCOc1ccc(/C=C(/C#N)C(=O)Nc2ccc(O)cc2)cc1OC	-3.3	0.1	-4.8	-0.4
Cc1cccc(N(CC(=O)NCc2ccccc2)C(=O)CCC(=O)Nc2ccccn2)c1	-14.1	1.9*	7.6	0.0
Cc1ccc(NC(=O)Cn2c(Cc3ccccc3)nc3sc4c(c3c2=O)CCCC4)cc1	-0.6	0.0	8.9	-1.3
CC(=O)NC1=NN(C(C)=O)C(C)(c2ccc(NC(C)=O)cc2)S1 (stereo not given)	4.2	0.2	-5.2	-0.1
O=S1(=O)CCN(Cc2ccc3c(c2)OCCCO3)CC1	9.9	0.6	-10.7	1.0
CC1=C([N+](=O)[O-])CS(=O)(=O)/C1=C\c1ccccc1	-7.0	-0.1	2.0	1.3
COc1cccc(C2CC(=O)Nc3sc4c(C)c(C#N)c(N)nc4c32)c1 (stereo not given)	2.6	0.2	-0.1	0.6
CC(C)Nc1cc(N(C)C)c2noc3c2c1C(=O)c1ccccc1-3	10.8	-0.5	50.7*	0.1
C1=CC2CC1CC2CN1CCN(C2CCCCC2)CC1 (stereo not given)	7.4	0.0	47.9	-0.1
N#Cc1ccc(-c2cnc3ccc(NCCCO)nn23)cc1	49.5*	-0.3	-16.6	0.4
Cc1ccc(NC(=O)CSc2nc(=O)n(Cc3ccncc3)c3c2CCCC3)cc1	-7.8	0.2	-13.3	0.6
O=C(N/N=C/c1ccc(F)cc1)C(=O)Nc1ccc(Cl)c(Cl)c1	-1.3	0.8	3.8	1.7
Cn1cc(-c2ccc3cnc(Nc4ccc(-n5cnc(N6CCOCC6)n5)cc4)nc3n2)cn1	80.2*	0.1	13.3	-0.5
O=C(NCc1ccco1)C1CC(c2ccccc2F)=NO1 (stereo not given)	5.0	0.1	1.5	1.0
c1cn2c(-c3ccsc3)cnc2c(Nc2ccc3[nH]ccc3c2)n1	55.5*	0.0	4.0	-0.6
COC(=O)c1c(NC(=O)c2ccco2)sc(C(=O)Nc2ccc(C)cc2)c1C	34.0*	0.0	-3.9	-0.4
SMILES	TEAD-YAP block	FBW7 act	MITF primary	GPR151 ag
CCOC(=O)CSC1=C(C#N)C(c2ccco2)C(C(=O)Nc2ccccc2F)=C(C)N1 (stereo not given)	45.1*	0.2	11.5	0.8
CC(C)(C)c1ccc(C(=O)Nc2nc3ccccc3s2)cc1	39.2*	-0.1	9.8	0.8
c1ccc(-c2cnc3ccc(NC4CCOCC4)nn23)cc1	22.7	-0.7	-5.3	-0.1
COc1cc(NC(=O)c2cccc(-c3ccc(C(=O)NC4CC4)cc3)n2)cc(OC)c1OC	34.0*	-0.1	6.3	0.5
O=c1oc(-c2ccco2)nc2sc3c(c12)CCCC3	1.8	0.2	1.7	-2.1
C=CCc1cccc(/C=N/NC(=O)C[n+]2ccccc2)c1O	60.4*	-0.2	28.6	-0.9
Cc1nn(-c2ccccc2)c(C)c1/C=N/Nc1cccc(C(=O)O)c1	42.5*	0.4	7.1	-1.4
Cc1cccc(C(=O)O/N=C(\N)c2ccccn2)c1	82.1*	0.1	13.0	-8.0
COCCNc1ccnc2c(-c3ccc(F)c(Cl)c3)cnn12	-0.6	1.9*	2.1	0.0
Cc1cc(C)nc(/N=C(\N)Nc2cc(Cl)ccc2C)n1	4.6	-0.1	7.2	-1.6
C=CCn1c(Sc2ccc([N+](=O)[O-])cn2)nnc1-c1ccc(OC)cc1	48.0*	0.0	-6.7	-0.3
COc1ccc(C2C(C(=O)Nc3cnc4ccccc4c3)c3ccccc3C(=O)N2C)cc1 (stereo not given)	-10.6	0.1	8.8	1.2
Cc1ccc(-c2nc3cccnc3s2)cc1NC(=O)C(F)(F)F	32.0*	0.0	1.0	-1.2
O=C(Cc1cn(-c2ccc(Nc3ccc(N4CCOCC4)cc3)nn2)c2ccccc12)NCc1ccccc1	47.7*	0.2	13.8	-1.3
COc1cc2sc(=NC(=O)c3cccs3)n(C)c2cc1OC	-77.9	0.7	1.3	0.8
COc1cccc(C2C=C(c3ccc(C)cc3)Nc3ncnn32)c1 (stereo not given)	53.7*	0.0	16.4	1.6
COc1ccc(-c2nc(Nc3ccc(NC(C)=O)cc3)c3ncn(-c4ccsc4)c3n2)cn1	50.8*	0.1	8.7	2.9
O=C(Nc1nc(-c2ccccn2)cs1)c1cccc(Oc2ccccc2)c1	37.1*	-0.1	-1.8	2.0
CCCCn1c(CNC(=O)c2ccccc2F)nnc1SCC(=O)Nc1sc2c(c1C(=O)OCC)CCCC2	0.3	-0.1	5.0	0.0
COc1ccc(-n2c(/C=C/N(C)C)c([N+](=O)[O-])c3ccc(O)c(CN(C)C)c32)cc1	37.6*	0.2	5.4	-0.6
CC(=O)NC(c1ccco1)c1ccc2cccnc2c1O (stereo not given)	44.3*	-1.8	77.3*	0.1
Cc1cc(-n2sc(Cl)c(C)c2=O)ccc1Cl	42.9*	0.0	-3.5	0.1
O=c1c2c3c(sc2[nH]c(=S)n1-c1ccccc1)CCC3	0.0	1.5	11.2	0.8
CC(C)Cn1c2c(=O)[nH]c(=O)n(C)c2n2c(-c3ccc(Br)cc3)nnc12	-3.4	0.1	12.1	0.6
CCOc1ccc(-c2noc(-c3ccco3)n2)cc1OCC	-25.3	0.1	0.8	-2.4
SMILES	TEAD-YAP block	FBW7 act	MITF primary	GPR151 ag
CC(C)Oc1ccc(C(=O)Nc2nc3ccccc3s2)cc1	73.5*	0.0	0.8	-5.9
CCOC(=O)c1c(NC(=O)Cn2cnc3c2c(=O)n(C)c(=O)n3C)sc2c1CCC2	13.5	0.1	11.1	0.3
CS(=O)(=O)N1CCCCC1C(=O)N1CCCc2ccccc21 (stereo not given)	-0.5	0.1	16.7	-0.3
Cc1ccc(S(=O)(=O)N2CCC(O)(c3cccnc3)CC2)cc1	-0.8	-0.3	32.5	-1.0
CC1(C)Cc2c(sc(NC(=O)c3ccccc3)c2C(=O)O)CO1	46.5*	-0.1	4.2	-4.5
CC(=O)O[C@H]1CCC2(C)C3=C(CCC2C1(C)C)[C@]1(C)CCC(C(C)CCC=C(C)C)[C@@]1(C)CC3 (stereo not given in full)	-12.1	0.1	11.7	3.1
O=C(CNC(=O)c1ccc(Cl)cc1)N/N=C/c1cccc(O)c1	-1.3	0.1	4.1	1.8
COC(=O)c1ccc(COC(=O)COc2cc(C)cc(C)c2)cc1	-18.3	0.4	0.6	0.3
